Values without a mark were called inactive. No rule for the calls is given here.
Molecular target: CD276, Q5ZPR3
Sequence (Q5ZPR3 whole entry): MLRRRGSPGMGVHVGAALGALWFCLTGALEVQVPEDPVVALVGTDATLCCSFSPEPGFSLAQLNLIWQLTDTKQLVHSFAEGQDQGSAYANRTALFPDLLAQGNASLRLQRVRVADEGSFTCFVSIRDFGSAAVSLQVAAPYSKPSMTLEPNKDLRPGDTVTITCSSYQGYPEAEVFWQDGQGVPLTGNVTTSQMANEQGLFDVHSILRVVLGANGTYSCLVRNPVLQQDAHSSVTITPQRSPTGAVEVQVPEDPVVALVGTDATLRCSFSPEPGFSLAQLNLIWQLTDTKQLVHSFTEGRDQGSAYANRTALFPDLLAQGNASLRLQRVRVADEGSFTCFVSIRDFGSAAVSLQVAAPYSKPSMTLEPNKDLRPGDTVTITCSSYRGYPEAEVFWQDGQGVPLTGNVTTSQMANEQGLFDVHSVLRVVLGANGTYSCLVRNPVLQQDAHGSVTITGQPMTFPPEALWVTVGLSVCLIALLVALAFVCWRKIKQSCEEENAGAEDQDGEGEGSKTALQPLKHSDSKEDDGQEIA

| Binder | binding in a display sort |
| --- | --- |
| design_612_bdadb936-3f14-48ad-830f-718e38d81c30_1730_dldesign_0_cycle1_af2pred (protein) AAAAAVAKVKAAKEKAKELLEEARKLAKEDPEKAGEVLNKALTYVSKVAAQAAKDGPEAAAAAAKVLGEVLDEVAEIEKLRKEIAA | not found |
| design_612_bdadb936-3f14-48ad-830f-718e38d81c30_1931_dldesign_0_cycle1_af2pred (protein) SMEELEKKREEAEKGLEEIKELAKKAAEGAKDPATAAATMAEALEKLEEYKETIELAKEVGEELAEKVRAAVNELLANVARAGAVAAA | not found |
| design_612_bdadb936-3f14-48ad-830f-718e38d81c30_1324_dldesign_0_cycle1_af2pred (protein) AFAAAIAALTAAAAATTPALATQLNAVKTAVTNTAKNAQAAPPEVKAATAAKWAEIAQGAVDAALAAAAA | not found |
| design_612_bdadb936-3f14-48ad-830f-718e38d81c30_271_dldesign_0_cycle1_af2pred (protein) AARAEALAAEGEALIEQALSDATLSEEERKALLNQAAHKFVAAAGALVADRGPAAQAEITALLSKAVEAKALAEA | not found |
| design_612_bdadb936-3f14-48ad-830f-718e38d81c30_1230_dldesign_0_cycle1_af2pred (protein) AAAAAVATAAADAMYKQAKKQAEEAFKAAKENPEEGKKLAESALKNFELAATLYAQAGDEAKAKAVLEEGKEKYEEIMKKIKEAE | not found |
| design_612_bdadb936-3f14-48ad-830f-718e38d81c30_331_dldesign_0_cycle1_af2pred (protein) GKKAQAIALIDEATALLIAAQAADAETGAKLTAEAVKLLSEAIELAAELNGRAAGLIGRLLALGAAGTISPERLKELAAAAKAEIEAA | not found |
| design_612_bdadb936-3f14-48ad-830f-718e38d81c30_1696_dldesign_0_cycle1_af2pred (protein) SAEILAAQAKALELMKEAAKYNRKAGGKTAELALEAAKYATKAISYFATGEKKAEGEEEYKKAEEKLKEVKKKAA | not found |
| design_613_5efed0bc-64ba-423b-b3f9-a246574e49bb_896_dldesign_0_cycle1_af2pred (protein) AQAEAARQAAVDALAKSGEAAVKAMKEDPERASKRASGAIANLRLLGDEETAEKVAKKLLEEAKKLGEEAYEIAKKEVEKAKENVEA | not found |
| design_612_bdadb936-3f14-48ad-830f-718e38d81c30_1240_dldesign_0_cycle1_af2pred (protein) GEEEERDERARELVEKGREEAEKYIAAGKVGEAAGVVVEKAAEAHRVAVSPEVKAEINRELAAQIRRIMEAIA | not found |
| design_612_bdadb936-3f14-48ad-830f-718e38d81c30_1832_dldesign_0_cycle1_af2pred (protein) MEKAKELVKKIKELARKIKELAERLKADPSTAEQDLKEVNEALSEALELQKKVAEIGSPEDAEEANKELGKAQRAALEAHRAAAELA | not found |
| design_613_5efed0bc-64ba-423b-b3f9-a246574e49bb_304_dldesign_0_cycle1_af2pred (protein) AEAAKAAAVALAAAMLALADALAKAGDFGTALAIATLGARIVDTVVGPEAGAAFQAQRDAVISSNARAAIAAA | not found |
| design_612_bdadb936-3f14-48ad-830f-718e38d81c30_1983_dldesign_0_cycle1_af2pred (protein) EEKVREEAKEAIEKAKEAVEKLKEAAKADPRLAVAAKAATAALEKAKELLEENPESALKLAKTTLDLAEATLAAAA | not found |
| design_612_bdadb936-3f14-48ad-830f-718e38d81c30_642_dldesign_0_cycle1_af2pred (protein) MREEARALLERAREALARARALAEAGGDGGEAVSLMVEALEAASRALRLARELGDEELAEEAERLLAEIRRATAAITQAVIDRA | not found |
| design_612_bdadb936-3f14-48ad-830f-718e38d81c30_773_dldesign_0_cycle1_af2pred (protein) SAAAEAQQRLNELLGRLTAATEAGAAVDPALASALAGKAFTELSKAHQYLLAGDVDAAQAELDKAEKLVKELEAAAAAAAAAAA | not found |
| design_612_bdadb936-3f14-48ad-830f-718e38d81c30_557_dldesign_0_cycle1_af2pred (protein) MDQAVADRTAEALAKHAKRLLEEGLKLAKEGDLEEAKKKVEAAKQVAEVLKNLGSPKAAELGEKMLEEAKKALEEIKKR | not found |
| design_613_5efed0bc-64ba-423b-b3f9-a246574e49bb_395_dldesign_0_cycle1_af2pred (protein) SKTAEDGIKFIKELTEIAKAAAAAGQPKSVVETIRKTLEHATKVFAAAAAEDNPEYAEKVKKAGEEALKEADKAIAA | not found |
| design_613_5efed0bc-64ba-423b-b3f9-a246574e49bb_341_dldesign_0_cycle1_af2pred (protein) SEMIEKIKELGEEAKKIGKEGLAGTPEEMLKAAEKLRELMKEISRLAAEAMKESPEVEEIALAGGEALSIAAEEIAKLQAAAAAA | not found |
| design_612_bdadb936-3f14-48ad-830f-718e38d81c30_2117_dldesign_0_cycle1_af2pred (protein) EEERAAAVNAAMQAIIALQQAGQALEASGDPAAKAKGKEAYAKAGEYQKLLKEYNDDVEKVKEIAKDAAAAAAEYAAAVKKAQAA | not found |
| design_612_bdadb936-3f14-48ad-830f-718e38d81c30_1410_dldesign_0_cycle1_af2pred (protein) MEEIRALAEEALATAEAELATMRAAQEAGDVGTAVDALRVLFRTANEAIRRLRELGGPEEYIERLEAARREAQAILAATARRAIAQA | binds (active) |

| Binder | binding in a display sort |
| --- | --- |
| design_612_bdadb936-3f14-48ad-830f-718e38d81c30_262_dldesign_0_cycle1_af2pred (protein) AKERVKELAKEIEKLAKEAPPEVAKHLKKAAEALKKGVEEGPGAMAEAVVTLAEAAAEAYKLDPEVGERLRRIAAEVARLAIEYQA | not found |
| design_612_bdadb936-3f14-48ad-830f-718e38d81c30_1207_dldesign_0_cycle1_af2pred (protein) GAELLAKKAQELYKKAEELAKKAPESVEAAKKAQEYAQQSIATVAELFEKFPEAPQELKASLARIAAQAAKYYLDAQKLIKAA | not found |
| design_612_bdadb936-3f14-48ad-830f-718e38d81c30_1961_dldesign_0_cycle1_af2pred (protein) MERLEKIEKRIEEIEKVVEEAEKKVKEGTITGEDALRLNKALAEARRIAEEAAKLDPELAKRAQAVAERASRVLVEGNKLLVA | not found |
| design_612_bdadb936-3f14-48ad-830f-718e38d81c30_608_dldesign_0_cycle1_af2pred (protein) AALVAQAAADLEAIGARYPALKPAADRALTLTPGLRLLAANTARNALPGSEEEIVEALRRMVEALEAEQARLDAA | not found |
| design_612_bdadb936-3f14-48ad-830f-718e38d81c30_380_dldesign_0_cycle1_af2pred (protein) SQALQTQMLIANARNLAKNAEELLKKGDVEKAEKAVEALEKLAKIAGEASPEAGKEAGKLAEEARKKVEEFKK | not found |
| design_612_bdadb936-3f14-48ad-830f-718e38d81c30_1181_dldesign_0_cycle1_af2pred (protein) MMEEIKKLTEKGEELLKKGKELAKEGTAEAANKALAYYVEAAEYYEKALRLAKEAGAEEEFIKELEKKLQEAFANANAAAKAAIALTA | not found |
| design_612_bdadb936-3f14-48ad-830f-718e38d81c30_2023_dldesign_0_cycle1_af2pred (protein) AEAETLGSLARGAISFLRTAAAYLRRKAAAAADPATAATLNAYADRLEALAEAAAKAVEEGKYEEAVALAEEGVALALEGAAAAA | not found |
| design_612_bdadb936-3f14-48ad-830f-718e38d81c30_973_dldesign_0_cycle1_af2pred (protein) GAATALAILKANLAAQVKAAAAGVGAKAAAETAKVLADSAAGIAKADPAVAAEAEKLAAEAKAASKEFAAKAEAAAAA | not found |
| design_612_bdadb936-3f14-48ad-830f-718e38d81c30_1687_dldesign_0_cycle1_af2pred (protein) MELVKRAREILERAERAETVEELRRVLAEAARLAGEAARAAIADPATAAAANEALAIALEAMRVATERARAAR | not found |
| design_612_bdadb936-3f14-48ad-830f-718e38d81c30_2254_dldesign_0_cycle1_af2pred (protein) GAAEAEEAARREEAKKLAEEYLKKVEEAAKESTGKAVEVMVKGVKELLEIGDKETANALAQEATRIISAAVRA | not found |
| design_613_5efed0bc-64ba-423b-b3f9-a246574e49bb_150_dldesign_0_cycle1_af2pred (protein) GEKEKAVKEAKEAAEETEKVAKEAIKAAKAAGNEAAAKMAEALAKNAKKALEEAKKGTLEEAKKNLKYIESNLKNAKLILEGQ | not found |
| design_612_bdadb936-3f14-48ad-830f-718e38d81c30_1747_dldesign_0_cycle1_af2pred (protein) SAADVAAATQKALKKQAEKLLELAKEAAAKDKEEAKKYAKAAKKLAELMVLAGEQAGTGAEAKKEAEKIKKEVEKVVKEA | not found |
| design_612_bdadb936-3f14-48ad-830f-718e38d81c30_501_dldesign_0_cycle1_af2pred (protein) DLLAKQKELSEKYERVAEIGEEARKLVGEEAAELSLKALTYYTKAMAAYAAGEATAAEAEKYEKKGEEYEKKLKELKEKELKK | not found |
| design_612_bdadb936-3f14-48ad-830f-718e38d81c30_2140_dldesign_0_cycle1_af2pred (protein) DAAAAALAAAHIAKLNAIAKEGIEAAKKGDPEANAEKAVAKINAAASAAVKEMTALGANGSYITQVLQAAAEAIKKVREAAKKAK | not found |
| design_612_bdadb936-3f14-48ad-830f-718e38d81c30_715_dldesign_0_cycle1_af2pred (protein) IEQLAALARASYRAVRVAAENLAAGRLTPEQLKAAAQLAEGTEKLAKETAAAYNADPATKEKAAEFEELARFAKEVRDAARAAL | not found |
| design_612_bdadb936-3f14-48ad-830f-718e38d81c30_247_dldesign_0_cycle1_af2pred (protein) GALGRSVARDTARAFLADPEKGKEMADIAAGVGATDAAAGRAALEELLRLAKEHPEVAEQLEAAAKKVAAAIKQAEAAAA | not found |
| design_613_5efed0bc-64ba-423b-b3f9-a246574e49bb_418_dldesign_0_cycle1_af2pred (protein) AGAEAAAHLNAAFASLSKGLISTDPAEAQKYFDEAKAHLDKARALAAKDPAVAAEVQAAVDKITDLLEGGKAAR | not found |
| design_613_5efed0bc-64ba-423b-b3f9-a246574e49bb_260_dldesign_0_cycle1_af2pred (protein) AAAVGEGSKLVIEGIKALAEAAQRVAFDPEIQAKLMAQAAKATRALVQGAADPATALELAKKALEEAKKAVKEAEKVLA | not found |
| design_613_5efed0bc-64ba-423b-b3f9-a246574e49bb_35_dldesign_0_cycle1_af2pred (protein) DQARADALIAAVDAAVAAAEAALAEDPELGLAKGAEASALIVEALKASAELSPAERARLAAALNAATARLLKVQAAAREQLA | not found |

— publication PMC13494018
